# Screens (PubChem BioAssay)
# KCNH2 WT inh = qHTS for Inhibitors of KCHN2 3.1: Wildtype qHTS; U2OS, BacMam KCNH2, thallium flux FluxOr; hits give low values; Voltage-gated inwardly rectifying potassium channel KCNH2 (Homo sapiens), Q12809; actives 0.37% (n = 340,000); activity change, % at 1.84 µM;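 active = maximum activity change below -70%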; note: % is set by controls: 0 for no effect and ±100 for the full control effect
#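 U2OS cells were transduced with wild-type KCNH2 virus (2.03 x 10^8 / mL) for 4 h at room temperature, then cultured overnight at 37 C. Thallium flux was read with FluxOr dye. Rate constants were normalized to DMSO controls.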
# TRPML1 blocker = qHTS for Inhibitors of the Human Mucolipin Transient Receptor Potential 1 (TRPML1); Mucolipin-1 (Homo sapiens), Q9GZU1; TRPML1-inducible cells, Ca2+ dye fluorescence, FDSS; hits give low values; inhibition of EC80 agonist-evoked calcium signal; activity change, negative = inhibition, % (concentration not given with the values); actives 0.02% (n = 390,000); AID 624415, 2012; in the data active = activity change below about -50%;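 note: stimulus is agonist 54-4 at its EC80 concentration; % is set by controls: 0 for no effect and ±100 for the full control effect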
# Target sequence (Q9GZU1 whole entry, looked up): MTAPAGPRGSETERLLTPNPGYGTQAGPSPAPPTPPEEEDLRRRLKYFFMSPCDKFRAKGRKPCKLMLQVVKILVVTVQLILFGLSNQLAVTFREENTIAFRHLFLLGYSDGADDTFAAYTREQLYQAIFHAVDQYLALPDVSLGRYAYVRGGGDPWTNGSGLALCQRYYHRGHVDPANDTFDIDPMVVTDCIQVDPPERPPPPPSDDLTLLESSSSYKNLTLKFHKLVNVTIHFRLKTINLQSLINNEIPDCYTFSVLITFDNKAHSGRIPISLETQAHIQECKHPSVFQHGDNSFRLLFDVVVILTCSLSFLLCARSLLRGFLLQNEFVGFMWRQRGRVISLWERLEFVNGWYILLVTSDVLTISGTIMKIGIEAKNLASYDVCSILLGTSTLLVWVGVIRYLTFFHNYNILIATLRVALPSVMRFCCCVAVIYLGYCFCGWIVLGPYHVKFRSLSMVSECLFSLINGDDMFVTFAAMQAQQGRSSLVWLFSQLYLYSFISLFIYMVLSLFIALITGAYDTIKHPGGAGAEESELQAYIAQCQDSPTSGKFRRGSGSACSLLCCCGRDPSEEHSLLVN
#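 Tet-induced TRPML1-DL cells loaded with Ca8 no-wash calcium dye were read kinetically on FDSS. Compound addition was followed by EC80 agonist 54-4 (4 uM final); inhibition was read over 110 s.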
# TRHR ag = qHTS for Small Molecule Agonists and Allosteric Enhancers of Human TRH Receptor: Primary Screen for Agonists; actives 0.18% (n = 360,000); AID 493084, 2011; TRHR cells, calcium flux fluo-8, FDSS agonist mode; activation, % at 2 µM; Thyrotropin-releasing hormone receptor (Homo sapiens), P34981; in the data active = activation above about 30%; note: 0% is about no effect
#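 TRHR-expressing cells loaded with fluo-8 calcium dye; 23 nL library compound pin-transferred, kinetic FDSS fluorescence (Ex 480/Em 530) recorded about 180 s for agonist-induced calcium release, before a 10 nM TRH EC20 addition for potentiator mode.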
# KCNH2 3.1 block = qHTS for Inhibitors of KCHN2 3.1: Mutant qHTS. U2OS KCNH2 3.1, thallium flux FluxOr; hits give low values. activity change, % (tested at about 1.8 µM). actives 0.95% (n = 340,000). AID 720553, 2013;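 active = maximum activity change below -70%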;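 note: thallium influx rate constant from kinetic fluorescence after stimulation buffer; % is set by controls: 0 for no effect and ±100 for the full control effect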
#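 Normalized rate constant (relative to positive and negative DMSO controls) derived from a 2 min kinetic fluorescence read after stimulation; U2OS cells expressing the 3.1 isoform via virus at 1.77 x 10^8 /mL.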
# TRPML1 agonist = qHTS for Agonists of the Human Mucolipin Transient Receptor Potential 1 (TRPML1); actives 0.12% (n = 410,000); AID 624414, 2012; activation, % (no concentration beside the values); TRPML1-expressing cells, Ca2+ dye fluorescence, FDSS; in the data active = activation above about 50%; note: 0% is about no effect
#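 Cells: TRPML1-DL, 1X Tet inducer, ~16 h at 37 degrees C/5% CO2. Dye: ABD Ca8 no-wash + quencher, 45-90 min RT. Read: 10 s baseline, compound add, 110 s agonist phase; 54-4 EC80 (4uM final), 110 s antagonist phase.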
# TRHR PAM = qHTS for Small Molecule Agonists and Allosteric Enhancers of Human TRH Receptor: Primary Screen for Enhancers; Thyrotropin-releasing hormone receptor (Homo sapiens), P34981; TRHR cells, fluo-8 calcium fluorescence, EC20 TRH enhancement; enhancement, % at 2 µM; actives 0.66% (n = 360,000); AID 493056, 2011; in the data active = enhancement above about 30%; note: 0% is about no effect
#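 TRHR-expressing cells loaded with fluo-8 calcium dye were read kinetically (ex 480/em 530) during compound addition, then stimulated with an EC20 of TRH (10 nM final). Enhancement of the Gq-mediated intracellular calcium response was scored.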
# * marks the source's active call; other numbers are inactive results; ? = inconclusive; / = not tested or not shown. A selection: hits, their analogues and other compounds. The true share with any hit is near 1.7%.
SMILES,KCNH2 WT inh,TRPML1 blocker,TRHR ag,KCNH2 3.1 block,TRPML1 agonist,TRHR PAM
COc1ccccc1OCC(O)Cn1c(=N)n(Cc2ccccc2)c2ccccc21 (centres undefined),10,25,-2,-89*,-1,-3
COc1ccc(-c2cn3nc(N4CCCC(C(=O)NCc5ccccc5OC)C4)sc3n2)cc1 (centres undefined),/,-1,0,/,1,8
CC(C)c1nc(SCC(=O)NC2CCCC2)c2c(=O)n(C)c(=O)n(C)c2n1,2,-10,0,-5,0,-6
Cc1noc(C)c1S(=O)(=O)N1CCN(c2ccc([N+](=O)[O-])cc2)CC1,-47,-15,0,-80*,1,0
O=C(NCc1nc2ccccc2[nH]1)C1=C[C@@H](c2ccc(Br)cc2)C[C@@H](OCc2ccc(CO)cc2)O1,10,-9,-1,-97*,0,-1
Cc1nn2c(N3CCN(CCO)CC3)c3c(nc2c1-c1ccccc1)CCCC3,2,-10,-1,-94*,1,-8
CCOC(=O)c1cn(CC(=O)Nc2ccc(CC)cc2)nn1,-208*,90,-1,2,-1,1
CCN(CC)CC(O)CNc1ccnc2c(Cl)ccc(Cl)c12 (centres undefined),-2,?,/,-2,0,/
OCCC1CN(Cc2cccn2-c2ncccn2)CCN1Cc1ccccc1 (centres undefined),58,19,0,-36,0,-5
CCCCCCCCSC1=CC(=O)C(OC)=C(OC)C1=O,20,-9,/,7,2,/
COC(=O)CCCn1cc(CN2CC(N3CCN(Cc4cccc(C)c4)CC3)CS2(=O)=O)nn1 (centres undefined),/,/,/,/,0,/
Cc1ccccc1Nc1nc(N)nc(COC(=O)CCS(=O)(=O)c2ccccc2)n1,-5,10,-1,-2,0,1
CN(C)c1ccc(/C=C/c2ccnc3c(Cl)ccc(Cl)c23)cc1,/,/,/,/,64*,/
O=C(Nc1ccc(NC(=O)c2cccnc2Cl)cc1)c1cccc(Cl)c1,-13,18,0,7,0,21
COc1cc(C)ccc1OCc1cc(C(=O)NC2CCOCC2)no1,-9,-4,/,-2,0,/
Cc1ccc(OC(=O)c2ccc([N+](=O)[O-])cc2Cl)cn1,2,/,0,6,/,-10
O=C(NCc1nc2ccccc2[nH]1)C1=C[C@@H](c2ccc(Br)cc2)C[C@@H](OCCCCO)O1,-35,-2,0,-89*,0,5
O=C(N/N=C/c1cccnc1)c1ccc(NC(=O)c2ccccc2Cl)cc1,4,14,1,-4,-1,31*
O=C(CSc1nc(-c2ccccc2)c(-c2ccccc2)o1)Nc1nnc(-c2ccccc2)s1,-3,10,0,-6,0,50*
CCc1c2c(nc3ccc4c(c13)OCCO4)-c1nc3ccccc3c(=O)n1C2,/,53,/,/,1,/
COc1ccc(C2=C/C(=C/c3cccnc3)C(=O)O2)cc1OC,5,1,45*,/,?,2
COc1ccc(/C=N/NC(=O)CNc2n[nH]c(=O)[nH]c2=O)cc1OC,-3,-5,-1,-7,0,34*
C=CCn1c(-c2csc(-c3ccc(Cl)cc3)n2)n[nH]c1=S,-187*,75,-1,-195*,0,-6
C[C@H](CO)N1C[C@H](C)[C@@H](CN(C)Cc2ccc(Cl)c(Cl)c2)Oc2c(NC(=O)Cc3ccccc3)cccc2C1=O,-15,32,/,-78*,0,/
C#CCCOC(=O)N1C2=NC(C(=O)OC)=C(C(=O)OC)[C@@H]3N(Cc4ccccc4)c4ccccc4[C@]23C[C@H]1C(=O)OC,-3,32,0,-136*,0,-3
